From PubChem
NPC1 prom act: qHTS Assay for NPC1 Promoter Activators; Huh7 NPC1 promoter luciferase reporter, 24 h; AID 485313, 2010; Potency, µM (titrated, usually from 9.22 µM), without a hit: at the top dose activation, hits mostly activators; 2.4% of 320,000 active; further: % of control where 0% means no effect; nearly all actives have a fitted effect of over 60% in size
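NPC1 promoter–luciferase Huh7 cells; 24 h compound; luminescence.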
ELG1 repair inh: qHTS screen for small molecules that inhibit ELG1-dependent DNA repair in human embryonic kidney (HEK293T) cells expressing luciferase-tagged ELG1. AID 504467, 2011. HEK293T ELG1-luciferase reporter, luminescence, 16 h; DNA damage induced by 5-fluorouridine. 2.3% of 330,000 active. Potency, µM (highest dose often 46.1 µM), without a hit: top-dose activity change, negative = inhibition, usual class: inhibitors; further: on the % scale 0 is the no-effect control and ±100 the full control effect; nearly all actives have a fitted effect of over 55% in size
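5-Fluorouridine DNA damage + compound/DMSO, 2,000 cells/well, 16 h, 37 °C/5% CO2. ONE-Glo, 30 min RT, luminescence. Readout = decrease in reporter signal.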
Rab9 promoter act: qHTS Assay for Rab9 Promoter Activators; Huh7 Rab9 promoter-luciferase reporter, luminescence, 24 h; Potency, µM (titrated, usually from 9.22 µM), for the others: at the highest dose activation, negative = inhibition, most hits filed as activators; 2.8% of 320,000 active; AID 485297, 2010; further: % of control where 0% means no effect; nearly all actives have a fitted effect of over 60% in size
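Using Huh7 cells stably transfected with Rab9 promoter–luciferase, compounds were incubated 24 h at 37 °C, 5% CO2; luciferase luminescence was read 10 min after reagent addition.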
SMN2 splice enh: qHTS Assay for Enhancers of SMN2 Splice Variant Expression. 2.8% of 210,000 active. AID 1458, 2008. HEK293 SMN2-luciferase splicing reporter, luminescence, 30-36 h. Potency, µM (series often up to 46.1 µM), without a hit: at the highest dose activity change, positive = activation, most hits filed as activators; further: % of control where 0% means no effect; nearly all actives have a fitted effect of over 55% in size
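HEK293 cells carry an SMN2 minigene-luciferase reporter in which exon 7 inclusion puts luciferase in frame. Cells were seeded at 2000 cells/well, attached for 10-12 hours, then exposed to compounds for 30-36 hours at 37C before ONE-Glo luminescence.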
ELG1 genotoxic: qHTS screen for small molecules that induce genotoxicity in human embryonic kidney (HEK293T) cells expressing luciferase-tagged ELG1; HEK293T ELG1-luciferase reporter, luminescence, 16 h; Potency, µM (highest dose often 46 µM), for inactives: top-dose activity change, positive = activation, usual class: activators; 1.3% of 330,000 active; further: % of control where 0% means no effect; nearly all actives have a fitted effect of over 60% in size
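Genotoxicity was scored as increased ELG1-luciferase reporter signal, measured by ONE-Glo luminescence (30 min, room temperature). Compound or vehicle exposure of the HEK293T reporter cells lasted 16 hr at 37°C.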
FLuc counter: qHTS profiling assay for firefly luciferase inhibitor/activator using purifed enzyme and Km concentrations of substrates (counterscreen for miR-21 project) | Potency, µM (top dose mostly 57.5 µM), without a hit: at the top dose activity change, negative = inhibition, actives largely listed as inhibitors | 6.9% of 360,000 active | AID 588342, 2011 | purified FLuc, Km substrates, luminescence inhibition | Luciferin 4-monooxygenase (Photinus pyralis), P08659;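 further: plate controls were vehicle for no effect and reference inhibitor for full effect; nearly all actives have a fitted effect of over 55% in size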
Target sequence (P08659 whole entry, looked up): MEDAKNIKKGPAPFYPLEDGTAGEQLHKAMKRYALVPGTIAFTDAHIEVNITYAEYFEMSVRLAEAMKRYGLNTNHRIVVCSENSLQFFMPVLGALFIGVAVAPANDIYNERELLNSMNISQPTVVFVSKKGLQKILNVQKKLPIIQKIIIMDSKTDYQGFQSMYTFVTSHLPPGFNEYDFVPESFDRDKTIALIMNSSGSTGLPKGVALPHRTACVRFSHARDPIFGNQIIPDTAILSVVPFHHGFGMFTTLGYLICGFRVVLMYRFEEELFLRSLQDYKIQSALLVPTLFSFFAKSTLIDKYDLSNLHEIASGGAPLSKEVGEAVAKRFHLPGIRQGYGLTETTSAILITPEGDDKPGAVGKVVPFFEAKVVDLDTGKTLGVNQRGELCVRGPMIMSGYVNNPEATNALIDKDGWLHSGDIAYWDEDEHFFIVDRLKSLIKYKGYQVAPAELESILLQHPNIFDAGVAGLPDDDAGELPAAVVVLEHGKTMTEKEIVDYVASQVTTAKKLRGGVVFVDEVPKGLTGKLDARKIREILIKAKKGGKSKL
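Biochemical qHTS of compounds, final roughly 60 µM downward over six points, against 10 nM purified firefly luciferase using Km concentrations of substrates (10 uM D-luciferin, 10 uM ATP) in Tris acetate pH 7.5 buffer; luminescence output.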
* hit, by the source's call; ? = inconclusive; nt = no result shown; [ ] = another dose, or the depositor's remark. Most compounds without a hit are left out; they make up all but 9.2% or so of the library. The call rests on the fitted dose curve; in most records, active means well fitted curve in the direction sought with a large enough effect; inconclusive means small, poorly fitted or top-dose-only effect, or another doubt; inactive means no such curve, though single readings can be large; an effect the other way counts as inactive or inconclusive. Potency means the concentration at half of the fitted maximal effect.

SMILES	NPC1 prom act	ELG1 repair inh	Rab9 promoter act	SMN2 splice enh	ELG1 genotoxic	FLuc counter
Cc1ccc(S(=O)(=O)c2cn(CC(=O)Nc3ccc4c(c3)OCO4)c3ccccc3c2=O)cc1	nt	nt	nt	12.5%	nt	5.5%
Cc1ccccc1Nc1nc(N)nc(COC(=O)c2ccc(O)cc2)n1	-1.8%	?	16.3%	15.6%	2.2%	-11.4%
CC(=O)CC(C)(C)NC(C)=S	-1.3%	0.9%	-2.0%	nt	-0.6%	-0.9%
Cc1ccc(/C=C2/NC(=O)N(c3ccccc3)C2=O)o1	26.0%	?	?	-3.9%	?	?
COc1cc(C)ccc1OCCOc1c(C)cccc1Cl	16.6%	?	?	-11.0%	13.5%	26.9µM*
Cc1ccccc1Nc1nc(N)nc(COC(=O)c2cccn2C)n1	3.55µM*	?	?	11.2µM*	16.4µM*	16.9µM*
Fc1ccc(-c2nnc(CN3CCN(c4ccccn4)CC3)o2)cc1	nt	nt	nt	-7.5%	nt	-0.4%
COc1ccc(C(=O)Nc2cccc(/C(C)=N\NC(=O)c3ccoc3C)c2)cc1OC	12.1%	?	16.0%	nt	-10.9%	16.9µM*
CN(C)CCCSc1nc2ccccc2[nH]1	nt	nt	nt	-11.7%[9.22 µM]	nt	nt
Cc1ccc(O)c(C(=O)/C=C/c2ccc3c(c2)OCCO3)c1	7.7%	16.0%	?	5.8%	-0.4%	23.9µM*
CCOC(=O)c1ccc(OS(=O)(=O)c2ccccc2)c(OC)c1	2.82µM*	?	2.82µM*	11.2µM*	?	7.57µM*
Nc1sccc1C(=O)c1ccc(Cl)cc1	28.0%	?	?	27.6%	11.2µM*	?
O=C(Nc1cccc(F)c1F)C1CCN(c2ncccn2)CC1	nt	nt	nt	-7.2%	nt	6.4%
COc1ccc(NC(=O)c2ccc(C)cc2)cc1	0.398µM*	?	0.447µM*	nt	2.06µM*	2.69µM*
COc1ccc(-c2csc3c2[N+]2=CCC=C2C3=O)cc1	nt	nt	nt	-12.8%[9.22 µM]	nt	nt
CCC(=O)N1CCc2cc(OC)c(OC)cc2C1COc1ccccc1OC (centres undefined)	-7.9%	?	2.7%	20.1%	11.4%	-2.7%
O=C(/C=C/Nc1ccccc1Oc1ccccc1)c1ccco1	1.6%	-1.7%	-4.3%	-0.8%	0.5%	-25.9%
C/C(=N\NC(=O)COc1ccc2ccccc2c1)c1cccs1	-1.4%	-0.3%	2.2%	nt	-5.8%	?
Cc1cccc(N2CCN(S(=O)(=O)c3ccc4oc(=O)c5ncn(C)c5c4c3)CC2)c1C	nt	nt	nt	13.3%	nt	-1.4%
N#CCCn1cc(C(=O)Nc2ccc([N+](=O)[O-])cc2)c(-c2cc3ccccc3o2)n1	-9.0%	-2.6%	-3.4%	-2.7%	13.3%	0.4%
COc1ccc(C(=O)[C@]2(C)C=C(c3ccc(OC)cc3)[C@H](C)C2)cc1	nt	nt	nt	2.2%	nt	nt
O=C(CCn1nc(-c2ccc(Cl)cc2)c2ccccc2c1=O)Nc1ccc(OC(F)(F)F)cc1	nt	nt	nt	-0.1%	nt	-6.3%
OCCNc1nc(Nc2ccc(Br)cc2)nc2ccccc12	-7.3%	?	0.4%	-19.0%	-7.7%	16.9µM*
O=[N+]([O-])c1ccc(S(=O)(=O)Nc2ccc(S(=O)(=O)N3CCCC3)cc2)cc1	0.8%	-3.2%	15.5%	nt	-4.3%	4.3%
COc1cccc2cc(C(=O)Nc3ccc(CC(=O)O)cc3)c(=O)oc12	nt	nt	nt	-16.6%	nt	1.51µM*
SMILES	NPC1 prom act	ELG1 repair inh	Rab9 promoter act	SMN2 splice enh	ELG1 genotoxic	FLuc counter
CNC(=O)c1c(NC(=O)C2=COCCO2)sc2c1CCC(C)C2 (centres undefined)	-1.3%	?	20.3%	nt	13.8%	2.69µM*
CC1=NN(c2ccccc2)C(=O)C1C=Nc1ccc(N(C)C)cc1 (centres undefined)	10.6%	6.51µM*	-2.9%	nt	0.9%	?
COC(=O)c1c(NC(=O)COC(=O)[C@@H](NS(=O)(=O)c2ccc(C)cc2)C(C)C)sc2c1CCC2	-0.3%	?	-0.9%	-4.6%	-2.5%	-0.1%
O=C(NCCSCc1ccco1)Nc1cc(Cl)cc(Cl)c1	-3.6%	-20.3%	-6.2%	nt	-5.3%	26.9µM*
CCN(CC)c1ccc(N=Cc2ccc([N+](=O)[O-])o2)cc1	14.1%	5.6%	22.0%	-14.7%	-2.0%	6.75µM*
COc1ccc(Cl)cc1NC(=O)C1CCN(C(=O)Nc2ccccc2)CC1	-2.7%	-11.2%	1.8%	nt	6.0%	-2.4%
Cc1cccc(C)c1NS(=O)(=O)c1ccc(NS(=O)(=O)c2ccc3c(c2)OCCO3)cc1	nt	nt	nt	7.0%	nt	?
COc1cc(C2NC(=S)NC(C)=C2C(=O)Nc2ccc(C)cc2)ccc1O (centres undefined)	?	?	2.24µM*	nt	17.3%	?
CCOC(=O)N1CCN(c2nc(-c3ccc(F)cc3)cs2)CC1	-2.5%	0.0%	-1.7%	?	?	19µM*
CCOC(=O)NC(=O)COC(=O)CCCSc1nc2ccccc2s1	-3.8%	1.0%	-3.7%	-6.5%	1.6%	?
CC(=O)c1ccc(N=Nc2ccc(C)cc2)cc1	0.316µM*	?	0.316µM*	1.26µM*	0.461µM*	0.953µM*
N#Cc1nc(Nc2cccc(Cl)c2)c2ncn(C3CCCC3)c2n1	3.55µM*	?	1.0%	nt	?	1.35µM*
CCOc1cccc(Nc2ccc([N+](=O)[O-])cn2)c1	13.0%	?	10.3%	nt	16.4%	?
O=C1CCCC(O)=C1N=Nc1cccc(C(=O)O)c1	3.55µM*	?	2.24µM*	?	?	8.49µM*
Cc1ccc(NC(=S)N/C(=N/S(=O)(=O)c2ccccc2)c2ccccc2)cc1	8.6%	?	2.5%	-1.1%	23.1µM*	10.7µM*
O=C(Nc1ccc(N2CCN(C(=O)c3ccco3)CC2)cc1)c1ccc2c(c1)OCO2	1.8%	18.4µM*	-0.8%	-39.1%	6.7%	-0.1%
